Results filed as inconclusive are left out. Calls of active or inactive are those of the source. Unless noted, the call rests on the fitted dose curve.
Tests used:
[1] = Nuclear factor erythroid 2-related factor 2/antioxidant responsive element (Nrf2/ARE) small molecule agonists: qHTS cell viability counter screen in human keratinocytes (AID 1919968; active means well fitted curve in the direction sought with a large enough effect in the repeat runs; an effect the other way counts as inactive or inconclusive; further: nearly all actives have a fitted effect of over 55% in size; further: potency means the concentration at half of the fitted maximal effect)
Outline: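 In human HaCaT keratinocytes stably expressing an ARE-driven luciferase, compound exposure lasted 23 h at 37 C under 5% CO2. Viable cells are quantified with a protease-based fluorogenic reagent (CellTiter-Fluor) read 1 h after addition.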

[2] = target: Gonadotropin-releasing hormone receptor (Homo sapiens) (UniProt P30968); assay: Human gonadotropin-releasing hormone receptor (GnRHR) small molecule agonists, calcium flux assay in GnRHR-HEK293 cells (AID 1920063); further: nearly all actives have a fitted effect of over 35% in size
Outline: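 Intracellular calcium rise is the read-out: engineered human GnRHR HEK293 cells, dye-loaded, are exposed to DMSO-dissolved compounds and fluorescence at Ex/Em 480/540 is tracked for 3 min.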

[3] = target: KiSS-1 receptor (Homo sapiens) (UniProt Q969F8); assay: Human kisspeptin (KISS1R) small molecule agonists, calcium flux assay in KISS1R-HEK293 cells (AID 1920064; active means well fitted curve in the direction sought with a large enough effect in the repeat runs; an effect the other way counts as inactive or inconclusive)
Outline: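 Concentration-response testing used 15 concentrations in triplicate on human KISS1R-expressing HEK293 cells. Calcium-dependent fluorescence (Ex/Em 480/540) was followed kinetically for 3 min after compound transfer.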

[4] = G protein-coupled receptor (GPCR) small molecule agonists, calcium flux assay: HEK293 wild type cell line counter screen (AID 1920065)
Outline: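 Fluorescence intensity signals activation. After overnight (18 h) culture and a 1 h calcium dye load at 37 C, compounds are added by pin tool and the plate read at 480/540 nm for 3 min in 1 s steps.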

[5] = p53 small molecule agonists, cell-based qHTS assay with rat liver microsomes (AID 1963578)
Outline: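 Fluorescence from a beta-lactamase reporter under a p53 response element was measured after cells had been incubated 16 h at 37 C with test compound and rat liver microsomes plus NADPH (0.5 mg/mL final each).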

[6] = p53 small molecule agonists, cell-based qHTS assay with rat liver microsomes: qHTS cell viability counter screen (AID 1963580); further: nearly all actives have a fitted effect of over 45% in size
Outline: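 Cytotoxicity counter screen: intracellular ATP measured by CellTiter-Glo luminescence in the same wells as the beta-lactamase reporter read, on HCT-116 p53RE-bla cells exposed 16 h at 37 C to compounds with rat liver microsomes and NADPH, each 0.5 mg/mL final.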

[7] = p53 small molecule agonists, cell-based qHTS assay: qHTS cell viability counter screen (AID 1963581); further: nearly all actives have a fitted effect of over 45% in size
Outline: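 Luminescence from CellTiter-Glo, reflecting ATP content, serves as the cytotoxicity measure; it is taken after the 2 h reporter substrate step in HCT-116 p53RE-bla cells dosed for 16 h at 37 C.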

[8] = p53 small molecule agonists, cell-based qHTS assay (AID 1963582; active means well fitted activation curve with a large enough effect in the signal ratio in the repeat runs, not every such curve was filed as active; the % refers to the signal ratio)
Outline: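 After plating, p53RE-bla cells sat 5 h in the incubator; compounds or DMSO vehicle were pinned in; a 16 h incubation at 37 C followed; FRET substrate was added and, 2 h later at RT, fluorescence was measured.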

[9] = target: 5-hydroxytryptamine receptor 2A (Homo sapiens) (UniProt P28223); assay: 5-hydroxytryptamine receptor 2A (HTR2A) small molecule antagonists, cell-based qHTS assay (AID 1963586); further: nearly all actives have a fitted effect of over 45% in size
Outline: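 CHO cells stably expressing human HTR2A were plated for 18 h at 37 C, then loaded with calcium dye for 1 h. Compounds were preincubated 5 min at room temperature before DOI (4 nM solution) was added. Kinetic fluorescence was read for 3 min.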

[10] = target: 5-hydroxytryptamine receptor 2A (Homo sapiens) (UniProt P28223); assay: 5-hydroxytryptamine receptor 2A (HTR2A) small molecule agonists, cell-based qHTS assay (AID 1963587); further: nearly all actives have a fitted effect of over 30% in size
Outline: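 CHO cells stably expressing human HTR2A, plated 18 h, loaded with calcium dye 1 h at 37 C. Agonist mode: compounds added and intracellular calcium fluorescence recorded kinetically for 2 min at 1 sec intervals.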

[11] = target: Muscarinic acetylcholine receptor M1 (Homo sapiens) (UniProt P11229); assay: Cholinergic receptor muscarinic 1 (CHRM1) small molecule antagonists, cell-based qHTS assay (AID 1963588); further: nearly all actives have a fitted effect of over 40% in size
Outline: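 Compounds were tested at 15 concentrations in three independent runs. Dye-loaded CHRM1-CHO cells were exposed 5 min at room temperature before stimulation by acetylcholine added at 50nM. Intracellular calcium was read kinetically on FDSS for 3 min.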

[12] = target: Muscarinic acetylcholine receptor M1 (Homo sapiens) (UniProt P11229); assay: Cholinergic receptor muscarinic 1 (CHRM1) small molecule agonists, cell-based qHTS assay (AID 1963589); further: nearly all actives have a fitted effect of over 35% in size
Outline: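 Fluorescent calcium dye reports M1 activation in stably transfected CHO cells. Compounds, 15 concentrations, added after 1 h dye loading at 37 C; kinetic reading at 1 sec intervals.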

[13] = cAMP Responsive Elements (CRE) small molecule agonists, cell-based qHTS assay (AID 1963590)
Outline: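 Compound exposure lasted 3 h at 37 C/5% CO2 in CRE-bla HEK 293T cells grown in assay medium with 10% dialyzed FBS and 25 mM HEPES. Reporter signal came from LiveBLAzer B/G FRET substrate, 2 h, room temperature.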

[14] = cAMP Responsive Elements (CRE) small molecule antagonists, cell-based qHTS assay (AID 1963591; active means well fitted inhibition curve with a large enough effect in the signal ratio in the repeat runs, not every such curve was filed as active; the % refers to the signal ratio; further: potency means the concentration at half of the fitted maximal effect)
Outline: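 Stimulation used NKH477 at a final 0.25 uM for 3 h in compound-treated CRE-bla HEK293T cells, seeded 18 h beforehand. Reporter activity was measured with LiveBLAzer B/G FRET substrate after 2 h at room temperature.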

[15] = target: Beta-2 adrenergic receptor (Homo sapiens) (UniProt P07550); assay: Adrenergic beta2 receptor (ADRB2) small molecule antagonists, cell-based qHTS assay (AID 1963592); further: series mostly up to about 92 µM; nearly all actives have a fitted effect of over 50% in size
Outline: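 Assay format: CHO-ADRB2 cells, 18-20hr seeding at 37C/5% CO2, then compound plus 1nM isoproterenol agonist mix for 0.5hr RT. Homogeneous time-resolved fluorescence cAMP detection after 1hr, expressed as 665/615 nm ratio.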

[16] = target: D(2) dopamine receptor (Homo sapiens) (UniProt P14416); assay: Dopamine D2 receptor (DRD2) small molecule agonists, cell-based qHTS assay (AID 1963594); further: nearly all actives have a fitted effect of over 35% in size; further: potency means the concentration at half of the fitted maximal effect
Outline: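 HEK293 cells stably expressing human DRD2, pre-treated with PDE inhibitor Ro20-1724 (0.1 mM final) and compound 10 min at room temperature, then stimulated with NKH477 (200nM […]) for 30 min. cAMP read by HTRF (665/620 nm).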

[17] = target: D(2) dopamine receptor (Homo sapiens) (UniProt P14416); assay: Dopamine D2 receptor (DRD2) small molecule antagonists, cell-based qHTS assay (AID 1963595; active means well fitted inhibition curve with a large enough effect in the signal ratio in the repeat runs, with a control signal flat; the % refers to the signal ratio)
Outline: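 Stable D2 receptor HEK293 line, 24 h after seeding. Compound preincubated 10 min, then quinpirole (12 nM) with forskolin analogue NKH477 (200 nM), 30 min, room temperature. Detection by time-resolved FRET of cAMP.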

[18] = p53 small molecule agonists, cell-based qHTS assay with human liver microsomes: qHTS cell viability counter screen (AID 1963579); further: nearly all actives have a fitted effect of over 45% in size
Outline: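 Seed p53RE-bla cells at 4,000 per well; incubate 5 h at 37 C; add compound, human liver microsomes and NADPH; incubate 16 h at 37 C; add CellTiter-Glo; after 30 min at room temperature, read luminescence.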

[19] = target: Beta-2 adrenergic receptor (Homo sapiens) (UniProt P07550); assay: Adrenergic beta2 receptor (ADRB2) small molecule agonists, cell-based qHTS assay (AID 1963593);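 further: CHO cells stably overexpressing human ADRB2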
Outline: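 CHO cells stably over-expressing ADRB2 were plated overnight at 37C, then dosed with compounds plus a stimulation mix containing 100uM IBMX and 25uM Ro-20-1724 for 0.5hr at room temperature. cAMP was measured by HTRF competition, 1hr.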

Measured: Potency

Muscarinic acetylcholine receptor M1 (Homo sapiens), sequence (P11229 whole entry, looked up): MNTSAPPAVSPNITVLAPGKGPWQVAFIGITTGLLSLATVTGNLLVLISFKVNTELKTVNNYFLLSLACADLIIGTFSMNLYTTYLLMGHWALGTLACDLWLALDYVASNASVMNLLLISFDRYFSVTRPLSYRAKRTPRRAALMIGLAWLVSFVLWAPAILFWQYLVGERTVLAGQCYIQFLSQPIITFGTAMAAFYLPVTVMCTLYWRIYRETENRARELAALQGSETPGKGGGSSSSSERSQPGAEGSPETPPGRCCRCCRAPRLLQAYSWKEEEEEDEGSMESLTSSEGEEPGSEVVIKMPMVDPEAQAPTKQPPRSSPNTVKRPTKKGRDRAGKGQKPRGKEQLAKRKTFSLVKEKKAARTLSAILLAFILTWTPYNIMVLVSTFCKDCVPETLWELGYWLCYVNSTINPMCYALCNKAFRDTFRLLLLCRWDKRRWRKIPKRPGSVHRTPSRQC
Beta-2 adrenergic receptor (Homo sapiens), sequence (P07550 whole entry, looked up): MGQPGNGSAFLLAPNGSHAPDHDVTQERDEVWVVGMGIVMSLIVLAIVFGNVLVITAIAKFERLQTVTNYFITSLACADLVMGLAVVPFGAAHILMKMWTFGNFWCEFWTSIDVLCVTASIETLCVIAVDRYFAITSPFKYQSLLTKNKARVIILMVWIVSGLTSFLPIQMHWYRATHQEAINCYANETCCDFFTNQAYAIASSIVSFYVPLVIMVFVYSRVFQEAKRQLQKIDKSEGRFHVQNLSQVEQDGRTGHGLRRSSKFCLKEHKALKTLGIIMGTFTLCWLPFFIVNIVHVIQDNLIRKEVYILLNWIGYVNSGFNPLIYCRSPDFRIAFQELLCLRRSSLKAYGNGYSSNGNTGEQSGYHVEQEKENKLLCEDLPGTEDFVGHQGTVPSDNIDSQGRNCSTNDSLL
D(2) dopamine receptor (Homo sapiens), sequence (P14416 whole entry, looked up): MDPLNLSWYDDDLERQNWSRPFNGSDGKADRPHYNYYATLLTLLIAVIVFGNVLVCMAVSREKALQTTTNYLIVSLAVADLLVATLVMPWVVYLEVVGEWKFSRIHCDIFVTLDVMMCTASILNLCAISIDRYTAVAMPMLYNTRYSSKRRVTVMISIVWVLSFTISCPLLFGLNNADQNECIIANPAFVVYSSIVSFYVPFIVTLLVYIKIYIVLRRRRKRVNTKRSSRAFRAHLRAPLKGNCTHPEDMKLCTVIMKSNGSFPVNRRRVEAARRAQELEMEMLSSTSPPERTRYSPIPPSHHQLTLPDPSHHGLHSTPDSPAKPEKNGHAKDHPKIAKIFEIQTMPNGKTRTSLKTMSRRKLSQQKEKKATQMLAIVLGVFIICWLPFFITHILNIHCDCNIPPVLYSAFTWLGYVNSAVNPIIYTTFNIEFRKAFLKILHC
5-hydroxytryptamine receptor 2A (Homo sapiens), sequence (P28223 whole entry, looked up): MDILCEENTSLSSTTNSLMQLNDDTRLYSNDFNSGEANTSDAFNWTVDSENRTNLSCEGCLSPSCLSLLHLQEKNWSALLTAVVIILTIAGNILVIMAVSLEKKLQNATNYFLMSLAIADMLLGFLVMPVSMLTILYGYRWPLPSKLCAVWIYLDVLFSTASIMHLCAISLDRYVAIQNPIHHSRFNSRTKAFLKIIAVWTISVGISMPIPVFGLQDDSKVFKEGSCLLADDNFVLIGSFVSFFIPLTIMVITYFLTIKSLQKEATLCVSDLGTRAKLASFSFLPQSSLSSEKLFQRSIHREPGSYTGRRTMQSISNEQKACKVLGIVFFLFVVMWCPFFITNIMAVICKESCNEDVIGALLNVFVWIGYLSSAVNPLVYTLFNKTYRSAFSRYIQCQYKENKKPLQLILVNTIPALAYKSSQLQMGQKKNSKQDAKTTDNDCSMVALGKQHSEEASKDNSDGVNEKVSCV
Gonadotropin-releasing hormone receptor (Homo sapiens), sequence (P30968 whole entry, looked up): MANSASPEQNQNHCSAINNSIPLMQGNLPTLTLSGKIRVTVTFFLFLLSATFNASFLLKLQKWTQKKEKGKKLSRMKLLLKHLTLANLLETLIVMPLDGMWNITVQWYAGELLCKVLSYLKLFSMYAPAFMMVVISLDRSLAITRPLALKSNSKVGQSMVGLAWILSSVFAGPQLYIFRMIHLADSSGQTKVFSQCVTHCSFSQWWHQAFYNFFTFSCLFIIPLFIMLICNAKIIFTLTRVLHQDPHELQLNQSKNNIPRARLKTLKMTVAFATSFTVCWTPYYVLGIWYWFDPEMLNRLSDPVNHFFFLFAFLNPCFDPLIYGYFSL
KiSS-1 receptor (Homo sapiens), sequence (Q969F8 whole entry, looked up): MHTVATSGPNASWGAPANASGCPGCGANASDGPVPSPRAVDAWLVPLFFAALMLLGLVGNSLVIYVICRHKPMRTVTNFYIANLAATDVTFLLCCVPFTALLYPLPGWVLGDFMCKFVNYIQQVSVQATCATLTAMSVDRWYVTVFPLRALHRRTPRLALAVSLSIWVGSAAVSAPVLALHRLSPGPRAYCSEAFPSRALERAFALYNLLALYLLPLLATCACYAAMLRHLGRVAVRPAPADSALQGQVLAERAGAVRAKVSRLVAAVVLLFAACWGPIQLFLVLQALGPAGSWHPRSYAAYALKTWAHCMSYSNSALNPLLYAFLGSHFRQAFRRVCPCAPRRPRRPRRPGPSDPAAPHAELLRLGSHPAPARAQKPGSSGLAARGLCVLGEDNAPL

CCc1cccc2c(CCO)c[nH]c12
not listed: [18] | [19]
inactive: all other assays above

CCCC(=O)OCC
not listed: [7] | [11] | [19]
inactive: all other assays above

NO
not listed: [11] | [19]
inactive: all other assays above

CC(C)(C)C(=O)c1ccccc1
not listed: [9] | [13] | [19]
inactive: all other assays above

NS(=O)(=O)c1ccc(C(=O)O)cc1
not listed: [7] | [12]
inactive: all other assays above

c1ccc(B(c2ccccc2)c2ccccc2)cc1
active: [14] 28.5 µM
not listed: [12] | [19]
inactive: all other assays above

O=C1CCc2ccc(OCCCCN3CCN(c4cccc(Cl)c4Cl)CC3)cc2N1
inactive: [2] | [3] | [4] | [5] | [18] | [6] | [12] | [14]
active: [1] 21.1 µM

CC(C)C1=CC2=CC[C@@H]3[C@](C)(CCC[C@@]3(C)C(=O)O)[C@H]2CC1
not listed: [7] | [8] | [9] | [13] | [14] | [19]
inactive: all other assays above

CCCCNC(=O)NCCCC
not listed: [6] | [17]
inactive: all other assays above

O=C(O)c1ccc(-n2nc(-c3ccccc3O)nc2-c2ccccc2O)cc1
active: [16] 11.2 µM
not listed: [11] | [13] | [14] | [19]
inactive: all other assays above

C=CCCCCCCC=C
not listed: [6] | [8] | [11] | [19]
inactive: all other assays above

Cc1ccc(C(C)(C)C)c(O)c1
not listed: [10] | [11] | [13] | [14] | [19]
inactive: all other assays above

C=C(C)[C@@H]1CC=C(C)CC1
not listed: [6]
inactive: all other assays above

Source: PubChem BioAssay (Tox21)
